For experiment [1], the target named is bovine Estrogen Receptor (ER), ESR1 (gene 407238) (UniProt P49884). The experiment in a line: NVS_NR_bER: NovaScreen (NVS) Nuclear Receptor Binding Assay for bovine Estrogen Receptor (ER) (AID 2283345; active = hit-call score of the fitted dose curve at least 0.9, where 1 is the maximum;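 also: actives lower the bound radioligand count which means they displace the ER ligand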). The gist of the method:
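Displacement of a radioligand from estrogen receptor in bovine uterine membrane preparations; scintillation signal taken at 18 hours, DMSO as baseline. Single-concentration duplicates (25 uM) preceded concentration-response follow-up of actives.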

Experiment [2] can be described thus: ACEA_ER_AUC_viability: ACEA Biosciences xCELLigence Real-Time Cell Analysis on Estrogen Receptor Agonism for Viability (AID 2283782; active = hit-call score of the fitted dose curve at least 0.9, where 1 is the maximum;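 also: continuous compound exposure with impedance area under curve over 80 h; hit means loss of impedance signal meaning reduced cell growth or viability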). The essentials: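 T-47D human breast cells in phenol red-free RPMI1640 with 10% charcoal-stripped FBS were dosed with an 8-point 1:4 dilution series from 100 uM top final concentration, in duplicate. Impedance-based growth was followed for 80 h; AUC analysed versus DMSO.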

The nature of experiment [3]: ATG_CRE_CIS: Attagene CIS-FACTORIAL HepG2 Assay for human cAMP Responsive Element (CRE) binding protein 3 (AID 2282926). The settings on record: HepG2 CRE cis-reporter, Attagene multiplexed mRNA; actives raise or lower the signal. The essentials: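 Transfected HepG2 were treated for 24 hours, then RNA was extracted and reporter cDNA amplified with sequence-specific primers. Labelled fragments were separated by capillary electrophoresis, and the CRE signal was fitted bidirectionally with DMSO as baseline.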

A short description of experiment [4]: ATG_AP_1_CIS: Attagene CIS-FACTORIAL HepG2 Assay for human Activator Protein 1 (AP-1) (AID 2282931). The settings on record: HepG2 Attagene cis-factorial AP-1 reporter mRNA; actives raise or lower the signal. The gist of the method: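 HepG2 cells transiently transfected with cis-element-driven multiplex reporter units; 24 h compound exposure. Reporter mRNA quantified by RT-PCR, FAM-labelled fragments resolved by capillary electrophoresis; bidirectional fit versus DMSO baseline.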

Experiment [5] in a line: ATG_ISRE_CIS: Attagene CIS-FACTORIAL HepG2 Assay for human Interferon Regulatory Factor 1 (IRF1) binding to an Interferon-Stimulated Response Element (ISRE) (AID 2282948). The settings on record: HepG2 ISRE cis-reporter (Attagene), mRNA transcription readout; actives raise or lower the signal. The essentials:
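Cell-based cis-reporter assay; HepG2; 24 h exposure; reporter mRNA by RT-PCR plus capillary electrophoresis fluorescence; activity in either direction scored relative to DMSO.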

The nature of experiment [6]: ATG_M_32_CIS: Attagene CIS-FACTORIAL HepG2 Assay for M32 Transcription Factor (Internal Marker) (AID 2282949).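 Also: background control marker of the multiplexed CIS panel rather than a real target.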 Particulars: HepG2 Attagene cis-factorial M32 reporter, mRNA; actives raise or lower the signal. The essentials: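 Following 24 h chemical exposure of HepG2 cells transiently expressing cis-promoter reporter constructs, reporter transcript levels were determined by RT-PCR with fluorescent labelling and capillary electrophoresis, then fitted bidirectionally against DMSO.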

Experiment [7] can be described thus: ATG_MRE_CIS: Attagene CIS-FACTORIAL HepG2 Assay for human Metal Responsive Element (MRE) (AID 2282954). Particulars: HepG2 MRE cis-reporter transcription, Attagene multiplex; actives raise or lower the signal. The essentials: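 HepG2 cells transiently transfected with multiple cis-element reporter units measure endogenous MTF1-driven transcription. After 24 h compound exposure, reporter mRNA is quantified by RT-PCR with 6-FAM labelling, HpaI digestion and capillary electrophoresis; bidirectional fits versus DMSO.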

Experiment [8] addresses Paired box protein Pax-6 (Homo sapiens) (UniProt P26367). The experiment in a line: ATG_Pax6_CIS: Attagene CIS-FACTORIAL HepG2 Assay for human Paired Box 6 (PAX6) (AID 2282956). Particulars: HepG2 CIS-FACTORIAL PAX6 reporter transcription, RNA readout; actives raise or lower the signal. The essentials:
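Multiplexed cis-reporter HepG2 system; 24 h treatment; reporter mRNA read by RT-PCR/CE fluorescence; bidirectional fit vs DMSO.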

Experiment [9] can be described thus: ATG_PXRE_CIS: Attagene CIS-FACTORIAL HepG2 Assay for human Pregnane X Receptor Element (PXRE) (AID 2282957). The settings on record: HepG2 Attagene CIS-FACTORIAL PXRE reporter, mRNA; actives raise or lower the signal. The gist of the method:
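Multiplexed cis-reporter assay in transiently transfected human HepG2 cells; 24 h chemical exposure. Reporter transcripts quantified by RT-PCR with fluorescent labeling and capillary electrophoresis.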

Experiment [10] addresses Transcription factor Sp1 (Homo sapiens) (UniProt P08047). The experiment in a line: ATG_Sp1_CIS: Attagene CIS-FACTORIAL HepG2 Assay for human Specificity Protein 1 (Sp1) (AID 2282961). Particulars: HepG2 Sp1 cis-reporter transcription, actives raise or lower the signal. The essentials: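 HepG2 cells transiently transfected with multiple reporter transcription units driven by cis-regulatory elements; Sp1-responsive reporter mRNA measured 24 h after dosing by RT-PCR and capillary electrophoresis fluorescence, fitted bidirectionally against DMSO baseline.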

Experiment [11] addresses Signal transducer and activator of transcription 3 (Homo sapiens) (UniProt P40763). The experiment in a line: ATG_STAT3_CIS: Attagene CIS-FACTORIAL HepG2 Assay for human Signal Transducer and Activator of Transcription 3 (STAT3) (AID 2282963). Particulars: HepG2, Attagene cis-factorial STAT3 reporter transcription; actives raise or lower the signal. The essentials: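 HepG2 cells transiently transfected with cis-element-driven multiple reporter transcription units; after 24 h chemical exposure, reporter mRNA measured by RT-PCR, 6-FAM primer-extension labelling, HpaI digestion and capillary electrophoresis. Bidirectional fitting versus DMSO baseline.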

Experiment [12] is described as follows: ATG_TA_CIS: Attagene CIS-FACTORIAL HepG2 Assay for human TA Basal Promoter (AID 2282964). Particulars: HepG2 Attagene CIS-factorial TA basal promoter reporter; actives raise or lower the signal. The gist of the method: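 Fluorescence from labelled RT-PCR reporter fragments, separated by capillary electrophoresis, gives the signal. Cells: HepG2 transiently carrying multiple reporter units, 24 h chemical dosing. Gain or loss relative to DMSO.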

Experiment [13] is described as follows: ATG_TCF_b_cat_CIS: Attagene CIS-FACTORIAL HepG2 Assay for human T-Cell-Factor with beta-catenin (TCF/b-cat) (AID 2282965). The settings on record: HepG2 TCF/beta-catenin cis-reporter transcription, actives raise or lower the signal. The essentials: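 Using capillary electrophoresis as the read-out, labelled reporter cDNA fragments from transiently transfected HepG2 were sized and quantified. Exposure lasted 24 hours; activity in either direction was referenced to DMSO.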

A short description of experiment [14]: ATG_TGFb_CIS: Attagene CIS-FACTORIAL HepG2 Assay for human Transforming Growth Factor (TGF) (AID 2282967). Particulars: HepG2 Attagene CIS TGFb reporter, mRNA transcription; actives raise or lower the signal. The essentials: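 Bidirectional fitting relative to DMSO gave the endpoint. Underlying data: reporter mRNA from HepG2 cells carrying transiently transfected cis-regulated reporter constructs, harvested 24 h after dosing and analyzed by RT-PCR and capillary electrophoresis.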

For experiment [15], the target named is X-box-binding protein 1 (Homo sapiens) (UniProt P17861). The experiment in a line: ATG_Xbp1_CIS: Attagene CIS-FACTORIAL HepG2 Assay for human X-box Binding Protein 1 (XBP1) (AID 2282972). The settings on record: HepG2 XBP1 cis-element reporter, Attagene multiplex; actives raise or lower the signal. The gist of the method:
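Fluorescence-labelled cDNA fragments from reporter transcripts, separated by capillary electrophoresis, give the signal. Source: HepG2 cells transfected with promoter-driven reporter units, harvested 24 h post-dose. DMSO served as reference for bidirectional curve fitting.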

The target of experiment [16] is Transcriptional activator Myb (Homo sapiens) (UniProt P10242). The experiment in a line: ATG_Myb_CIS: Attagene CIS-FACTORIAL HepG2 Assay for human Myeloblastosis (Myb) Proto-Oncogene Transcription Factor (AID 2282986). Particulars: HepG2 Attagene CIS-FACTORIAL Myb reporter transcription; actives raise or lower the signal. The gist of the method:
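HepG2 cells were transiently transfected with cis-regulated multiple reporter transcription units reflecting endogenous Myb activity, then exposed to compound for 24 hours. Reporter mRNA was measured by RT-PCR with capillary electrophoresis; bidirectional fitting versus DMSO baseline.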

For experiment [17], the target named is Myc proto-oncogene protein (Homo sapiens) (UniProt P01106). The experiment in a line: ATG_Myc_CIS: Attagene CIS-FACTORIAL HepG2 Assay for human Myelocytomatosis (Myc) Proto-Oncogene Transcription Factor (AID 2282990). Particulars: HepG2, Attagene cis-reporter transcription factor activity; actives raise or lower the signal. The essentials: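 Multiplexed cis-reporter transcription in HepG2 cells after 24 h chemical treatment. Reporter mRNA measured by RT-PCR and capillary electrophoresis fluorescence; activity fitted bidirectionally against DMSO control.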

Experiment [18] in a line: ATG_Oct_MLP_CIS: Attagene CIS-FACTORIAL HepG2 Assay for human Octamer-Binding Transcription Factor (Oct) (AID 2282993). The settings on record: HepG2 Attagene cis-factorial Oct reporter, mRNA; actives raise or lower the signal. The gist of the method:
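HepG2, transient MRTU transfection, cis promoter elements; 24 h dosing; RT-PCR/CE fluorescence read-out of reporter mRNA; fit both directions vs DMSO.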

Experiment [19] is described as follows: CCTE_Harrill_HTTr_Viability_MCF7: CCTE's 6-hour Cell Viability Assessment for the High-Throughput Transcriptomics (HTTr) Platform, in MCF-7 cells cultured in DMEM + 10% fetal bovine serum, Harrill Lab (AID 2284010). The essentials:
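Viability measured through PI dye exclusion by high-content imaging at 6 h post-dosing.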

The nature of experiment [20]: CCTE_Harrill_HTTr_Apoptosis_MCF7: CCTE's 6-hour Apoptosis Assessment for the High-Throughput Transcriptomics (HTTr) Platform, in MCF-7 cells cultured in DMEM + 10% fetal bovine serum, Harrill Lab (AID 2284011). The gist of the method: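 Apoptosis in MCF-7 cells grown in DMEM with 10% fetal bovine serum was scored after a six hour exposure by high content imaging of caspase-3/7 activation (CellEvent Caspase 3/7 Green), with DMSO serving as negative control and baseline.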

The results in this text go back to PubChem BioAssay (EPA / NIEHS).

Records with an inconclusive call do not appear. The source made the active and inactive calls. The calls were made as follows, unless noted: active = hit-call score of the fitted dose curve at least 0.9, where 1 is the maximum; inactive = score below 0.9.

Chain of Paired box protein Pax-6 (Homo sapiens) (P26367 whole entry, looked up): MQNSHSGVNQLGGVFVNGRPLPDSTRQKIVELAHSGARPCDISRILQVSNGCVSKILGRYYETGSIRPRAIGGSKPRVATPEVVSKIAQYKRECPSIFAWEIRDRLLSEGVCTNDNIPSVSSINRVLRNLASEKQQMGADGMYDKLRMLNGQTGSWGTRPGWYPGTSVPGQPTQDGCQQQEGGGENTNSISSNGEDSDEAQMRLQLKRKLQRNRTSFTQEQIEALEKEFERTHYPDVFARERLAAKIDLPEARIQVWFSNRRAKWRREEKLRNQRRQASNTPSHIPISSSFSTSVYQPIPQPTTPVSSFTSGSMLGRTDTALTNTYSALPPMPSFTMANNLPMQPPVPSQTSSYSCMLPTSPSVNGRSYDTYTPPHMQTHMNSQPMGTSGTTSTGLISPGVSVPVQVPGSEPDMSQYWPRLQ
Chain of Transcription factor Sp1 (Homo sapiens) (P08047 whole entry, looked up): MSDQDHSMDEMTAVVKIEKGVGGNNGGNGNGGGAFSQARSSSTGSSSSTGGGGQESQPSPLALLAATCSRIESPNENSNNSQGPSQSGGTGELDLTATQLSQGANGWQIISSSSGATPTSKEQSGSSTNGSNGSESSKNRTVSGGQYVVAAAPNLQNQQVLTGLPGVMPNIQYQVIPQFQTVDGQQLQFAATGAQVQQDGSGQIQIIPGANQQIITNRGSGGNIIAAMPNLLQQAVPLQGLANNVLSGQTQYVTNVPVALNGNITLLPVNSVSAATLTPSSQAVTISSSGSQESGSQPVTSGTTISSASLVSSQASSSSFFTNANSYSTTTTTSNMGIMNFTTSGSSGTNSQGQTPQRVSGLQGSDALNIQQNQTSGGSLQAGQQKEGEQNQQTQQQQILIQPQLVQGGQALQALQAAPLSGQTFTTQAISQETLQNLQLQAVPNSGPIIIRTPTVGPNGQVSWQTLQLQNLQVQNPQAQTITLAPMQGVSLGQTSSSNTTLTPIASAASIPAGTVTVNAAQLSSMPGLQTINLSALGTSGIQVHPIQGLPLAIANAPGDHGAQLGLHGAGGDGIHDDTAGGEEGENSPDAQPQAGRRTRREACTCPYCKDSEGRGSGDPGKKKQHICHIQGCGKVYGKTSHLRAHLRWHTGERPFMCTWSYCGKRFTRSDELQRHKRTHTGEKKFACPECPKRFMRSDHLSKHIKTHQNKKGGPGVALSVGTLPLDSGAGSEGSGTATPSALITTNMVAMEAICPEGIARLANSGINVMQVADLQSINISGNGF
Chain of Myc proto-oncogene protein (Homo sapiens) (P01106 whole entry, looked up): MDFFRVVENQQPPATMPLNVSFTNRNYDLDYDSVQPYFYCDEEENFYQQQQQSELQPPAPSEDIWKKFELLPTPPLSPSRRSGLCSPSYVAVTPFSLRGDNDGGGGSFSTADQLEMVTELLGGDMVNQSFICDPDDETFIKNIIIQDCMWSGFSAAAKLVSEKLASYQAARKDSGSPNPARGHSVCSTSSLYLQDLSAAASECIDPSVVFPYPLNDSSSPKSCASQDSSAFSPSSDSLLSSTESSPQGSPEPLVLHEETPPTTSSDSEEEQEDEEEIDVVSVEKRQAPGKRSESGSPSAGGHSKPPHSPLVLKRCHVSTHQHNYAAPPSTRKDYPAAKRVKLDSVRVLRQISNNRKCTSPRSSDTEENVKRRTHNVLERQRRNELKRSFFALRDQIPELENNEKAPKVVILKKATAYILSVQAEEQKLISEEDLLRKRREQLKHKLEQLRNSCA
Chain of Transcriptional activator Myb (Homo sapiens) (P10242 whole entry, looked up): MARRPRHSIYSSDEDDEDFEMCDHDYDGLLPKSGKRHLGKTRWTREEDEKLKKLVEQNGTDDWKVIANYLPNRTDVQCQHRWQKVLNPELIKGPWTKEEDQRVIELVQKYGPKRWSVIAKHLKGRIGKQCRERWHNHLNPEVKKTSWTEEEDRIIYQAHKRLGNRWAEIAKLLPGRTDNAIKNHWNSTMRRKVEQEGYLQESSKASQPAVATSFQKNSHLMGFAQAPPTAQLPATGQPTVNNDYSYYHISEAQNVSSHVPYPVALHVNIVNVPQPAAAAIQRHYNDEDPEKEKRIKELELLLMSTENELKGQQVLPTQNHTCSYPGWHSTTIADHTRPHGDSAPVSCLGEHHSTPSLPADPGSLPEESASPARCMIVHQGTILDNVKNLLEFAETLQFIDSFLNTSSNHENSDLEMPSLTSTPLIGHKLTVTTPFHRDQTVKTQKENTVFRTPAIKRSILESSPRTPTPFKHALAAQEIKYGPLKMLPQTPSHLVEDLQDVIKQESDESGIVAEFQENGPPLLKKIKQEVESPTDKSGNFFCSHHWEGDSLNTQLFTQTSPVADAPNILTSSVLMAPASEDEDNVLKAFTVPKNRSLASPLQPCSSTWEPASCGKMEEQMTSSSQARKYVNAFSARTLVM
Chain of bovine Estrogen Receptor (ER), ESR1 (gene 407238) (P49884 whole entry, looked up): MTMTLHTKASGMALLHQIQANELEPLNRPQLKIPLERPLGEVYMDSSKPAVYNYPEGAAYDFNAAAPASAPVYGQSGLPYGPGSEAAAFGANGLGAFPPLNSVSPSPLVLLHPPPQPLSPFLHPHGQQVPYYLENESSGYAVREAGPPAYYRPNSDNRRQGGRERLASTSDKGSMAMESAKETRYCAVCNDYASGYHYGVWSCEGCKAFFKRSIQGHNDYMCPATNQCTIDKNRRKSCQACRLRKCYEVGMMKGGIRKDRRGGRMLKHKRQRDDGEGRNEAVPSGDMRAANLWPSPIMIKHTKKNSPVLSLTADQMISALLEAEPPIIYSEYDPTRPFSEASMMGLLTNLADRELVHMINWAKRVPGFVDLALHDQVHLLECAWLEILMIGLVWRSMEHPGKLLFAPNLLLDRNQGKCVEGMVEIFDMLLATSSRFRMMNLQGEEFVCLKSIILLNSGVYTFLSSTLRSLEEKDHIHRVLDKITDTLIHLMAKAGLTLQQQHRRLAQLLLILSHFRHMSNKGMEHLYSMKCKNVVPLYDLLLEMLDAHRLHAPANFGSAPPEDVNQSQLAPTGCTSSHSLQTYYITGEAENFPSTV
Chain of Signal transducer and activator of transcription 3 (Homo sapiens) (P40763 whole entry, looked up): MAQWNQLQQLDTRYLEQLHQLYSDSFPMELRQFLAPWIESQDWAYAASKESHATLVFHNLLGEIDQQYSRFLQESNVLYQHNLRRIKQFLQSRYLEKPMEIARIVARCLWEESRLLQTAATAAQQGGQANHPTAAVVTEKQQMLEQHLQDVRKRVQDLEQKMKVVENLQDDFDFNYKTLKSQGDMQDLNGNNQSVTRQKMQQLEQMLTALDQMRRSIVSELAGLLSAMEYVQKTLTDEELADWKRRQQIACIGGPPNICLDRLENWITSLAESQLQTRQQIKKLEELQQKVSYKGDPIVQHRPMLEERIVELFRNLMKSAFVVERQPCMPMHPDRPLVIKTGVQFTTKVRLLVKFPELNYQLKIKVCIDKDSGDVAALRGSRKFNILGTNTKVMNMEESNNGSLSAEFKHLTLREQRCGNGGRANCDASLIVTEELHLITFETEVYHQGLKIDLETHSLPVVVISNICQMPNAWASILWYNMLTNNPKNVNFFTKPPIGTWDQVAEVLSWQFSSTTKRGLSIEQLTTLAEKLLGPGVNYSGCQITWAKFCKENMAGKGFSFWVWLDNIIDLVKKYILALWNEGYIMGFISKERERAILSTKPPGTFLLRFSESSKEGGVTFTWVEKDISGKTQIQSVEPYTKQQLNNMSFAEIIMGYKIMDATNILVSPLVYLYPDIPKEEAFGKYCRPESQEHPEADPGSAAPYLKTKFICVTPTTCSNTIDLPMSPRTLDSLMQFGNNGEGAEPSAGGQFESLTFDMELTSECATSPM
Chain of X-box-binding protein 1 (Homo sapiens) (P17861 whole entry, looked up, the tested form may be a part): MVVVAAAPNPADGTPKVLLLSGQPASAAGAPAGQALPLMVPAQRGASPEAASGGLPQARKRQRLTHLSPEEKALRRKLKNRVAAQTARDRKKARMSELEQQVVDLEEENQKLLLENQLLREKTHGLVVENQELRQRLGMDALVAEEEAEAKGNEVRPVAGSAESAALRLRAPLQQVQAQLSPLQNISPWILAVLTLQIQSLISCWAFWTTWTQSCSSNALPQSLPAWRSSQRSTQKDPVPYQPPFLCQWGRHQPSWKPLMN

Regarding `CC(C)(C)C(=O)C(=O)O`, the outcome in experiment [1] and in experiment [2] was inactive.

For `CC[N+](CC)(CC(=O)Nc1c(C)cccc1C)Cc1ccccc1`, the compound was called inactive in [3], in [4], in [5], in experiment [6], in experiment [7] and in experiment [8]. For the same compound, the outcome in [10], in [11], in [12], in [13], in [14] and in experiment [15] was inactive. Further, the compound was called inactive in experiment [16], in [17], in experiment [18] and in experiment [2]. For the same compound, in [9], the AC50 (in general, the concentration at which the activity in the assay is half-maximal) is 32.4 µM (active).

As to `CCCCCCCCCCCCSC#N`, the compound was classed as inactive in experiment [1].

Turning to `CCCCC(CC)COC(=O)C=Cc1ccc(OC)cc1` (stereo not given), the outcome in experiment [19] and in experiment [20] was inactive.

On to `C=CCOCC(CC)(CO)COCC=C`, for which the outcome in experiment [3], in [4], in experiment [5], in [6], in [7] and in experiment [8] was inactive. Further, the outcome in experiment [10], in experiment [11], in experiment [12], in experiment [13], in experiment [14] and in experiment [15] was inactive. The outcome in [16], in experiment [17], in experiment [18] and in experiment [2] was inactive. Besides, the AC50 in experiment [9] was 47.1 µM (active).

Take `CC/C=C\CCO`: the compound was classed as inactive in experiment [3], in experiment [4], in experiment [5], in experiment [6], in experiment [7] and in experiment [8]. The compound was called inactive in experiment [10], in experiment [11], in [12], in experiment [13], in [14] and in experiment [15]. The outcome in experiment [16], in experiment [17], in [18], in [19] and in experiment [20] was inactive. The AC50 in [9] was 29.3 µM (active).

With `COc1ccc(COC=O)cc1`, the compound was classed as inactive in experiment [1] and in [2].

`CCCCCCC/C=C/C=O`: the compound was called inactive in [1].

As to `Cc1cccc(NC(=S)N(C)C)c1`, the outcome in experiment [1] was inactive.

Turning to `CNC(=O)Nc1ccc(Cl)c(Cl)c1`, the result in experiment [1] was inactive.

`Oc1ccc2c(c1)Cc1ccccc1-2`: the AC50 in experiment [1] was 36.3 µM (active). For the same compound, the result in [19] and in [20] was inactive.

In the case of `CCCCCCCCCCCCN(CCO)CCO`, the outcome in [1] was inactive.

For `CC(O)(c1ccc(Cl)cc1)c1ccc(Cl)cc1`, in [1], the compound was classed as inactive.

Regarding `O=S(=O)(O)c1cc(Cl)c(Cl)cc1Cl`, the compound was called inactive in experiment [1].

In the case of `C[C@@H]1[C@H](O)[C@@H](C)/C=C/C=C/C=C/C=C/C=C/C=C/C=C/[C@H](O[C@@H]2O[C@H](C)[C@@H](O)[C@H](N)[C@@H]2O)C[C@@H]2O[C@](O)(C[C@@H](O)C[C@@H](O)[C@H](O)CC[C@@H](O)C[C@@H](O)CC(=O)O[C@H]1C)C[C@H](O)[C@H]2C(=O)O`, the result in experiment [19] and in experiment [20] was inactive.

Consider `CNCCC(Oc1ccc(C(F)(F)F)cc1)c1ccccc1` (stereo not given), for which the AC50 in experiment [19] is 75.8 µM (active); in experiment [20], 69.4 µM (active).

For `CCOc1nc2cccc(C(=O)OC(C)OC(=O)OC3CCCCC3)c2n1Cc1ccc(-c2ccccc2-c2nn[nH]n2)cc1` (stereo not given), the outcome in experiment [19] and in experiment [20] was inactive.

`CCC(=O)C(=O)CC`: in experiment [1], the outcome was inactive.

`C#C[C@]1(OC(C)=O)CC[C@H]2[C@@H]3CCC4=C[C@@H](OC(C)=O)CC[C@@H]4[C@H]3CC[C@@]21C`: the outcome in experiment [19] and in experiment [20] was inactive.

Consider `CC(COc1ccccc1)N(CCCl)Cc1ccccc1` (stereo not given), for which the AC50 in experiment [2] is 88.7 µM (active). The outcome in [19] and in experiment [20] was inactive.
